# In the library only some 12% were active in any assay of this set; here they are far more common.
# BAZ2B block: qHTS Assay for Inhibitors of BAZ2B; Bromodomain adjacent to zinc finger domain protein 2B (Homo sapiens), Q9UIF8; AlphaScreen BAZ2B-H3K14Ac peptide displacement; Potency, µM (top dose mostly 114 µM), for the others: at the top dose activity change, negative = inhibition, most hits filed as inhibitors; hit rate 4.4% among 360,000; note: potency is the fitted concentration of half-maximal effect; % is set by controls: 0 for no effect and ±100 for the full control effect; nearly all actives have a fitted effect of over 60% in size
#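 BAZ2B (50 nM) with biotin-H3(5-23)K14Ac peptide (50 nM) in PBS pH 7.4, 0.01% Tween-20, preformed 30 min, then compound 30 min at room temperature; top concentration 110uM. AlphaScreen streptavidin donor/nickel chelate acceptor beads (10 ug/mL final), 20 min dark, signal read.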
# PI5P4Ka inh: qHTS for Inhibitors of phosphatidylinositol 5-phosphate 4-kinase (PI5P4K). Phosphatidylinositol 5-phosphate 4-kinase type-2 alpha (Homo sapiens), P48426. AID 652105, 2013. hit rate 1.2% among 330,000. PI5P4Kalpha enzyme, ADP-Glo luminescence, 60 min; stronger effect = lower value. max response, %; active = max response of -50% or lower; inconclusive = between -30% and -50%; inactive = -30% or higher; note: value at the top dose of about 77 µM; % is set by controls: 0 for no effect and ±100 for the full control effect
# Target sequence (P48426 whole entry, looked up): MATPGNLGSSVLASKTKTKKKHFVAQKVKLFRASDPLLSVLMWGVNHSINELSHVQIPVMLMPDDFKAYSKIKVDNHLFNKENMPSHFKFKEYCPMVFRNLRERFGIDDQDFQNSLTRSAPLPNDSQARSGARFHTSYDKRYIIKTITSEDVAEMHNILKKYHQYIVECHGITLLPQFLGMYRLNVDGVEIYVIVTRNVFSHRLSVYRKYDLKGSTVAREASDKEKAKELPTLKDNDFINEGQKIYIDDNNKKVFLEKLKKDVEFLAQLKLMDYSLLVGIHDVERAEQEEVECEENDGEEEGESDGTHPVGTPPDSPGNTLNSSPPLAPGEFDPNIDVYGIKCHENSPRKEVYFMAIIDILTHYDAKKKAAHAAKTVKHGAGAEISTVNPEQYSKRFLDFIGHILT
#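 Compounds were pin-transferred onto PI5P4Kalpha and substrate in HEPES pH 7.4 buffer with EGTA, CHAPS and 5% DMSO. ATP (5 microM final) started the reaction, which ran 60 minutes at room temperature before ADP-Glo detection.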
# G9a inh: qHTS Assay for Inhibitors of Histone Lysine Methyltransferase G9a; Histone-lysine N-methyltransferase EHMT2 (Homo sapiens), Q96KQ7; G9a H3K9 monomethylation, AlphaScreen, 2 h; Potency, µM (series often up to 102 µM), for the others: at the highest dose activity, negative = inhibition, usual class: inhibitors; hit rate 8.8% among 350,000; AID 504332, 2011; note: potency is the fitted concentration of half-maximal effect; % is set by controls: 0 for no effect and ±100 for the full control effect; nearly all actives have a fitted effect of over 75% in size
# Target sequence (Q96KQ7 913-1193 limits assumed): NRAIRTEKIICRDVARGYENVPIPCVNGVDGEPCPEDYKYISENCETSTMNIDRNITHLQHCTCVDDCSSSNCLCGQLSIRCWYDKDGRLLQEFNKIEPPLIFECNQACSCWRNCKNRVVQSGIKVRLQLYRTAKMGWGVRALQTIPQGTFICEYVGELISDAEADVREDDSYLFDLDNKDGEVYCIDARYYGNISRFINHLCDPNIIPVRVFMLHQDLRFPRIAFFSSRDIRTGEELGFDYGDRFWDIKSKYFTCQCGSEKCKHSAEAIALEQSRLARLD
#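 AlphaScreen detection with an anti-monomethyl H3K9 antibody quantified product after a 2 h room-temperature reaction containing 500 nM biotinylated H3K9 peptide, 20 µM SAM and 20 nM enzyme, which had been preincubated 15 min with compound.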
# JMJD2A Tudor inh: qHTS Assay for Inhibitors of JMJD2A-Tudor Domain | Lysine-specific demethylase 4A (Homo sapiens), O75164 | AlphaScreen JMJD2A-Tudor / H3K4me3 peptide binding | Potency, µM (titrated, usually from 114 µM), inactives show at the top dose activity change, negative = inhibition, hits mostly inhibitors | hit rate 4.4% among 390,000; note: potency is the fitted concentration of half-maximal effect; % is set by controls: 0 for no effect and ±100 for the full control effect; nearly all actives have a fitted effect of over 50% in size
# HP1b binding inh: HTS for Inhibitors of HP1-beta Chromodomain Interactions with Methylated Histone Tails | hit rate 0.56% among 390,000 | AlphaScreen HP1-beta / biotin-H3K9me3 peptide binding | Potency, µM (series often up to 114 µM), without a hit: at the highest dose activity change, negative = inhibition, usual class: inhibitors | AID 540317, 2011; note: potency is the fitted concentration of half-maximal effect; nearly all actives have a fitted effect of over 70% in size
#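 HP1-beta protein (50 nM final) preincubated 30 min at room temperature with biotinylated H3(1-18)K9me3 peptide (50 nM) in PBS pH 7.4, 0.01% Tween-20, then compound added for 30 min. AlphaScreen streptavidin donor/nickel chelate acceptor beads (10 ug/mL final), 30 min dark, luminescence read.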
# PLK1 PBD inh: qHTS for Inhibitors of PLK1-PDB (polo-like kinase 1 - polo-box domain): Primary Screen. hit rate 2.8% among 360,000. Serine/threonine-protein kinase PLK1 (Homo sapiens), P53350. Plk1 PBD binding of FITC phosphopeptide, fluorescence polarization. Potency, µM, for the others: max response, negative = inhibition, actives largely listed as inhibitors; note: potency is the fitted concentration of half-maximal effect; series mostly up to about 57 µM; % is set by controls: 0 for no effect and ±100 for the full control effect; nearly all actives have a fitted effect of over 65% in size
# Numbers without * were called inactive; ? = inconclusive; · = no result given; [ ] = another dose, or the depositor's remark. Unless noted, calls come from the whole dose curve; as a rule, active = well fitted curve in the direction sought with a large enough effect; inconclusive = small, poorly fitted or top-dose-only effect, or another doubt; inactive = no such curve, though single readings can be large; an effect the other way counts as inactive or inconclusive.
SMILES,BAZ2B block,PI5P4Ka inh,G9a inh,JMJD2A Tudor inh,HP1b binding inh,PLK1 PBD inh
CCC(c1nnnn1C1CCCC1)N1CCN(c2ccccc2F)CC1 (stereo not drawn),-29%,-1,-36%[12.7 µM],-5%,42%,-2%
Cc1cc(C(=O)NCCCn2ccnc2)sc1-c1ccccc1,50µM*,·,?,?,-4%,-25%
CC(C)(C)c1ccc(C(=S)N2CCN(c3ccccc3)CC2)cc1,-34%,0,20µM*,-36%,?,24µM*
COc1cc(OC)c(NC(=O)C2CC(=O)N(c3ccc4c(c3)OCCO4)C2)cc1Cl (stereo not drawn),4%,-7,45µM*,-24%,-8%,-6%
COC(=O)c1cc(-c2ccccc2)sc1NC(=O)CN1C(=O)c2ccccc2C1=O,-2%,-11,10µM*,?,?,12µM*
CCOC(=O)c1ccc(CC(=O)c2ccc(O)c(O)c2O)o1,32µM*,?,·,-100%,?,?
Cc1c(C(=O)N(Cc2nnc(-c3ccccc3Cl)o2)C2CC2)oc2ccccc12,4%,-3,30%[12.7 µM],-4%,67%,1%
O=C1NC(=S)SC1=C1CCCCCC1,?,-57*,?,-19%,10%,?
CCc1ccc(N2CC(C(=O)N/N=C/c3cc([N+](=O)[O-])ccc3O)CC2=O)cc1 (stereo not drawn),50µM*,-23,25%,40µM*,13%,-2%
CC1CC(C)C[N+](=C2C=C(N3CCCC3)CC(C)(C)C2)C1 (stereo not drawn),-17%,?,?,18µM*,?,-26%
COc1ccc(C(=O)NC(=S)Nc2cccnc2)cc1OC,-34%,2,50µM*,-14%,13%,-4%
Cc1nc2ccccc2n1C(C)c1nc2ccccc2n1CC(=O)c1ccc(OC(F)(F)F)cc1 (stereo not drawn),·,0,·,·,·,-11%
Cc1cccn2cc(CSc3nnc(Nc4ccc(C(C)C)cc4)s3)nc12,-37%,-6,40µM*,-29%,14%,4%
CCC1Nc2ncnc(N3CCN(c4ccccc4)CC3)c2N(Cc2ccccc2)C1=O (stereo not drawn),·,0,·,-27%,24%,-20%
CC1CCCN(CCCOc2ccc(Br)cc2Cl)C1 (stereo not drawn),?,7,20µM*,1.1µM*,?,-7%
COc1ccc(-c2nsc(NC(=O)c3oc4ccccc4c3C)n2)cc1,25%,·,24%[59 µM],-20%,68%,·
O=S(=O)(Nc1cccc2ccccc12)c1cccs1,-11%,6,6%[12.7 µM],0%,30%,-3%
CCCS(=O)(=O)NC(=O)C1(C)CCCN(C(=O)c2nc3ccccc3s2)C1 (stereo not drawn),·,-2,·,·,·,4%
COc1cccc(CN2CCNC(=O)C2CC(=O)NC2CCOCC2)c1OC (stereo not drawn),19%,-4,45µM*,-2%,38%,2%
COc1cc(C(=O)NNC(=S)NC(=O)/C=C/c2ccccc2)cc(OC)c1OC,-2%,0,32µM*,-12%,-2%,-12%
NC(=O)C(CC(=O)O)NC(=O)[C@@H]1CCOc2c(I)cc([N+](=O)[O-])cc2C(=O)N[C@@H](CCC(=O)O)C(=O)N[C@@H](CO)C(=O)N1 (stereo partly drawn),?,1,7.9µM*,?,32%,0%
CSc1ccc(NC(=O)c2cccnc2)cc1C#N,-15%,3,50µM*,0%,27%,-10%
O=[N+]([O-])c1cc(-c2ccc(/C=N\n3cnnc3)o2)cc([N+](=O)[O-])c1,-38%,-59*,45µM*,?,?,-15%
Cc1nc2ccccn2c1C(O)(c1ccccc1)c1ccccc1,·,·,·,-24%,·,·
CCOc1ccccc1NC(=O)Nc1nnc(N2CCCCCC2)s1,-9%,·,?,-5%,35%,·
SMILES,BAZ2B block,PI5P4Ka inh,G9a inh,JMJD2A Tudor inh,HP1b binding inh,PLK1 PBD inh
O=C(O)c1cccc(N2C(=S)N=C(Nc3ccccc3)C23CCCCC3)c1,-8%,-2,-42%,4%,37%,-1%
O=C(c1ccc2ccccc2c1)N1CCN(c2ccccn2)CC1,-25%,-2,6%,-19%,8%,-8%
CCOC(=O)c1c(/N=C/C2=C(O)CCCC2=O)sc2c1CCCC2,-1%,-3,-33%[59 µM],-7%,64%,-5%
CN(c1ccccc1)S(=O)(=O)c1cc(C(=O)NCc2ccco2)ccc1Cl,·,-14,·,·,·,-3%
O=S1(=O)[C@H]2C[C@H](CO)O[C@@]2(CO)CN1Cc1ccc(-c2cccc(Cl)c2)cc1,·,19,·,-24%,61%,-8%
CC1=CC2=NC(=O)/C(=C\c3cc(C)n(-c4ccccc4F)c3C)C(=N)N2O1,-5%,-11,4%[59 µM],-15%,0%,-6%
CC(=O)Nc1cccc(O)c1,7%,-1,-2%[0.501 µM],-10%,66%,5%
CCNC(=O)c1c(C)oc2ncn(C)c(=O)c12,9%[57.1 µM],·,?,-12%,51%,·
O=C(CCC1N=C2c3ccccc3N=C(SCc3cccc(F)c3)N2C1=O)NCc1cccs1 (stereo not drawn),-6%,·,-2%[59 µM],79µM*,-2%,·
Cc1ccccc1Nc1scc(-c2ccc(Cl)cc2)[n+]1-c1ccccc1C,7.9µM*,-2,20µM*,?,?,?
Cc1ccc2c(c1)c1c(c(=O)n(Cc3ccccc3)c(=O)n1Cc1cccc(F)c1)n2C,1%,·,-7%[59 µM],6%,25%,·
Cc1ccc(S(=O)(=O)N=Nc2c(O)[nH]c3ccccc23)cc1C,-35%,-8,4.5µM*,35µM*,47%,-12%
COC(=O)c1[nH]c(C)c(/C(O)=C2\C(=O)C(=O)N(CCN3CCOCC3)C2c2cccnc2)c1C (stereo not drawn),-4%,·,?,22µM*,12%,-12%
O=C(Nc1ccccc1Cc1ccccc1)C1CC(=O)N(c2ccc3c(c2)OCCO3)C1 (stereo not drawn),50µM*,·,3.5µM*,?,-16%,-1%
O=C(c1ccc2c(c1)N(Cc1ccccc1)C(=O)c1ccccc1S2(=O)=O)N1CCc2ccccc21,-25%,·,-25%[59 µM],-10%,20%,·
C=CCn1c(-c2ccc(OC)c(OC)c2)n[nH]c1=S,-8%,-11,-13%[59 µM],25µM*,14%,-1%
CC(C)C[C@@H](C=O)NC(=O)[C@H](CC(C)C)NC(=O)[C@H](CC(C)C)NC(=O)OCc1ccccc1,·,·,8.9µM*,·,·,·

# From PubChem BioAssay
